Assay results: the supplement of paper PMC6555819

Legend:
Experiment in all cases: PBM binding z-score (relative to random genomic background probes); higher = stronger binding; sequences stand for … in GC…GCGATTGACAGCGTAGAATGAAGG
[1] = tested on: PPARg:RXRa DBDmut IVT, anti-RXR (DBD mutation: RXRa K156A/R161A, NR concentration 270 nM, RXRa partner concentration 90 nM)
Outline: (§1)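 Binding z-scores take random background probes as their reference. They come from custom Agilent 4×180K protein-binding microarrays incubated 1 h with ligand-free nuclear receptor dimers, with antibodies against each partner (one per run) detecting binding. Scanned fluorescence was regression-normalized.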

[2] = tested on: PPARg:RXRa IVT, anti-PPARg (NR concentration 270 nM, RXRa partner concentration 90 nM)
Outline: as §1

[3] = tested on: PPARg DBDmut:RXRa IVT, anti-PPARg (DBD mutation: PPARg1 K132A/R137A, NR concentration 270 nM, RXRa partner concentration 90 nM)
Outline: as §1

[4] = tested on: PPARg DBDmut IVT, anti-PPARg (DBD mutation: PPARg1 K132A/R137A, NR concentration 270 nM)
Outline: as §1

[5] = tested on: PPARg homodimer (NR concentration 180 nM)
Outline: as §1

[6] = tested on: PXR:RXRa (NR concentration 270 nM, RXRa partner concentration 90 nM)
Outline: as §1

[7] = tested on: PXR homodimer (NR concentration 270 nM)
Outline: as §1

[8] = tested on: RARa:RXR (NR concentration 270 nM, RXRa partner concentration 90 nM)
Outline: as §1

[9] = tested on: RARa homodimer (NR concentration 270 nM)
Outline: as §1

[10] = tested on: RARb:RXRa (NR concentration 270 nM, RXRa partner concentration 90 nM)
Outline: as §1

[11] = tested on: RARb homodimer (NR concentration 270 nM)
Outline: as §1

[12] = tested on: RARg:RXRa (NR concentration 270 nM, RXRa partner concentration 90 nM)
Outline: as §1

[13] = tested on: RARg homodimer (NR concentration 270 nM)
Outline: as §1

[14] = tested on: RXRa DBDmut IVT, anti-RXR (DBD mutation: RXRa K156A/R161A, NR concentration 90 nM)
Outline: as §1

[15] = tested on: RXRa homodimer (NR concentration 180 nM)
Outline: as §1

[16] = tested on: THRa:RXRa (NR concentration 90 nM, RXRa partner concentration 90 nM)
Outline: as §1

[17] = tested on: THRa homodimer (NR concentration 90 nM)
Outline: as §1

[18] = tested on: VDR:RXRa (NR concentration 270 nM, RXRa partner concentration 90 nM)
Outline: as §1

[19] = tested on: VDR homodimer (NR concentration 270 nM)
Outline: as §1

Sequence | PBM binding z-score [1] | PBM binding z-score [2] | PBM binding z-score [3] | PBM binding z-score [4] | PBM binding z-score [5] | PBM binding z-score [6] | PBM binding z-score [7] | PBM binding z-score [8] | PBM binding z-score [9] | PBM binding z-score [10] | PBM binding z-score [11] | PBM binding z-score [12] | PBM binding z-score [13] | PBM binding z-score [14] | PBM binding z-score [15] | PBM binding z-score [16] | PBM binding z-score [17] | PBM binding z-score [18] | PBM binding z-score [19]
ATACCAAGGTGGTCGTGAGGTCGTTGATACTAAC | -0.434 | 0.335 | 0.113 | 0.0753 | 0.722 | 2.61 | 1.69 | 1.99 | 0.748 | 1.08 | 1.63 | 1.25 | 0.566 | 0.422 | 1.53 | 3.02 | 2.64 | 2.79 | 3.47
ATCTCTAGGTAAAGTTCACTGAAAGATCGATAGA | 2.42 | 3.28 | 2.5 | 1.51 | 2.51 | 3.54 | 2.92 | 2.82 | 1.43 | 3.51 | 3.34 | 3.14 | 3.42 | 2.2 | 2.82 | 1.95 | 0.46 | 2.89 | 3.79
TCTTGTAGATCAACAGGAGATTAAGAAAGATCGA | 1.37 | 0.548 | 1.52 | 0.865 | -0.322 | -0.306 | -0.21 | -0.526 | -0.298 | -0.393 | -1.12 | -0.112 | -0.181 | 0.2 | 0.147 | -0.777 | -1.13 | 0.136 | -0.417
ACTATTAGTTGAGACGAGGGCACCCGATAGGTTG | -0.207 | 0.476 | 0.77 | 0.797 | -0.607 | 1.33 | 0.328 | 1.2 | 0.511 | 0.966 | 1.01 | 0.598 | 1.02 | 0.586 | 0.681 | 2.57 | 0.574 | 0.529 | 0.89
GCTTACGGGTCAGAGGTTATAGCATGAATAGAAT | 2.54 | 4.73 | 0.344 | 0.535 | 2.65 | 3.89 | 0.491 | 5.92 | 0.521 | 3.58 | 2.66 | 4.85 | 3.51 | 1.24 | 6.16 | 2.66 | -0.0589 | 3.48 | 0.979
TAGCCTAGGTCATCCGGGCCAGTATAGTGTCGGC | 1.42 | 2.94 | 0.0914 | -0.657 | 1.35 | 2.07 | 0.0405 | 2.61 | -0.259 | 3.77 | 3.17 | 4.1 | 4.53 | 1.24 | 2.96 | 3.16 | 1.16 | 3.81 | 1.42
CCGACTTGGGCAGAAAGGTTACCATACCATCCGG | -0.147 | -0.369 | -0.764 | -1.15 | 0.811 | 0.592 | -0.331 | 1.16 | -0.0756 | 1.12 | 1.52 | 0.806 | 0.702 | -0.476 | 1.3 | 0.651 | -0.379 | 0.0426 | -0.411
GGAACGAGGGCATTCTAGTTGATAGCATGGCGAT | 3.02 | 2.04 | -0.851 | -0.214 | -0.294 | 1.53 | 0.396 | 0.248 | -0.43 | 1.58 | 0.668 | 0.971 | 1.39 | 3.36 | 0.575 | 2.54 | -0.282 | 1.81 | 2.43
CCGACTGGGACATAAGGTTACCATAAGCCAGCCC | 1.57 | 0.909 | -1.05 | -1.68 | 0.314 | 0.0588 | -0.0723 | 0.922 | -0.0116 | 1.05 | 1.42 | 0.813 | 0.738 | -0.237 | 1.01 | 2.26 | 1.7 | 0.181 | -0.0177
TCATGTAGGTAAAAGGTGAAAGTCGGTGTGGTAA | 5.39 | 5.6 | 0.711 | 0.765 | 2.48 | 1.67 | 0.518 | 2.72 | 1.33 | 1.81 | 2.05 | 1.81 | 0.855 | 1.49 | 2.61 | 1.75 | 0.569 | 1.57 | 0.332
ACTAGTTGGTCAGCTGAGGTCACACAGAATTCGG | 1.48 | 3.02 | 0.452 | 0.375 | 2.18 | 5.36 | 1.87 | 4.56 | 0.455 | 3.72 | 4.54 | 4.18 | 4.44 | 1.41 | 4.19 | 5.12 | 5.11 | 4.42 | 3.47
GCGGACAGGTGAAACGCAGGTAACTCAGGGTGGC | 1.08 | 0.64 | -0.773 | -1.81 | -0.69 | -0.362 | -0.597 | 0.177 | -1.07 | 0.934 | 0.239 | 1.13 | 0.717 | -0.341 | 0.426 | 1.41 | -0.55 | -0.55 | -0.834
TAGCCTGGGTCATGGGCCAGTATACCACGCGAAC | 0.288 | 3.03 | 0.752 | -1.17 | 1.52 | 1.73 | -0.609 | 2.83 | -0.797 | 3.26 | 2.24 | 3.99 | 3.38 | -1.06 | 3.73 | 2.39 | -0.0617 | 1.82 | -0.187
CGAACTAGGTCATCCAGGACAGTAAATACATTGA | 7.97 | 8.2 | 3 | 3.62 | 2.26 | 2.15 | 1.3 | 2.69 | 0.413 | 3.89 | 2.98 | 4.05 | 4.72 | 2.51 | 2.89 | 3.58 | 2.2 | 4.71 | 2.45
TCTATTAGTTGAAGGGCAACGGACGAGTCCGTTT | 2.22 | 0.812 | 0.14 | 0.912 | 0.894 | 0.785 | 1.18 | 0.778 | 0.625 | 1.76 | 1.19 | 0.697 | 0.572 | 1.53 | 0.756 | 0.343 | 0.0596 | 1.06 | 1.98
